Laboratory results: PubChem BioAssay AID1159580 (chemical genetic matrix, 2015)
The whole screen tested about 5,500 compounds, of which about 2,000 (36%) were called active. Roughly 18% stayed inconclusive and do not appear here. No stated cut-off is given here; in the data, active means normalized growth mostly below about 0.91 (no sharp cut-off); inconclusive means no clear call, values can overlap the other calls; inactive means mostly above about 0.92. The list shows a part of the results.

Assay: chemical genetic growth profiling, strain panel (AID 1159580);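 further: tested at 20 µM; growth read once vehicle control cultures reached saturation at 30 °C; 1 = growth at the plate median or of vehicle wells; lower values mean less growth of the strain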
Settings: S. cerevisiae deletion strains, growth OD

Measured: normalized growth

COc1cc2occ(-c3ccccc3)c(=O)c2c(OC)c1C
active: locus YDL192W, strain arf1, hits give low values 0.903 | locus YDR137W, strain rgp1, hits give low values 0.765 | locus YDR318W, strain mcm21, hits give low values 0.891 | locus YDR392W, strain spt3, hits give low values 0.707 | locus YDR502C, strain sam2, hits give low values 0.919 | locus YER167W, strain BCK2, hits give low values 0.881 | locus YGL086W, strain mad1, hits give low values 0.901 | locus YGR252W, strain gcn5, hits give low values 0.707 | locus YHR079C, strain IRE1 (second series), hits give low values 0.911 | locus YHR200W, strain rpn10, hits give low values 0.905
inactive: locus YAL013W, strain DEP1, hits give low values 0.947 | locus YAL021C, strain ccr4, hits give low values 0.996 | locus YAL026C, strain drs2, hits give low values 0.96 | locus YAL030W, strain snc1, hits give low values 0.967 | locus YBL061C, strain skt5, hits give low values 0.985 | locus YBR009C, strain hhf1, hits give low values 0.978 | locus YBR021W, strain FUR4, hits give low values 0.923 | locus YBR023C, strain chs3, hits give low values 0.966 | locus YBR171W, strain sec66, hits give low values 0.965 | locus YBR229C, strain ROT2, hits give low values 0.959 | locus YBR231C, strain swc5, hits give low values 0.966 | locus YBR279W, strain paf1, hits give low values 0.992 | locus YCL011C, strain gbp2, hits give low values 0.973 | locus YCL016C, strain dcc1, hits give low values 0.968 | locus YCL029C, strain bik1, hits give low values 0.933 | locus YCL061C, strain MRC1, hits give low values 0.973 | locus YCL069W, strain vba3, hits give low values 0.975 | locus YCR088W, strain abp1, hits give low values 0.972 | locus YDL005C, strain med2, hits give low values 1.02 | locus YDL035C, strain GPR1, hits give low values 0.915 | locus YDL040C, strain nat1, hits give low values 0.973 | locus YDL074C, strain BRE1, hits give low values 0.817 | locus YDL101C, strain DUN1, hits give low values 0.953 | locus YDL134C, strain PPH21, hits give low values 0.963 | locus YDL185W, strain tfp1, hits give low values 0.945 | locus YDR001C, strain nth1, hits give low values 0.967 | locus YDR069C, strain doa4, hits give low values 0.995 | locus YDR101C, strain arx1, hits give low values 0.934 | locus YDR150W, strain NUM1, hits give low values 0.963 | locus YDR159W, strain sac3, hits give low values 0.98 | locus YDR162C, strain NBP2, hits give low values 0.875 | locus YDR195W, strain ref2 1.1 | locus YDR297W, strain sur2, hits give low values 0.974 | locus YDR334W, strain swr1, hits give low values 0.968 | locus YDR335W, strain msn5, hits give low values 0.991 | locus YDR388W, hits give low values 0.935 | locus YEL003W, strain gim4, hits give low values 0.978 | locus YEL037C, strain rad23, hits give low values 0.977 | locus YEL061C, strain CIN8 (second series), hits give low values 0.978 | locus YEL061C, strain CIN8, hits give low values 0.968 | locus YER015W, strain faa2, hits give low values 0.981 | locus YER016W, strain bim1, hits give low values 0.97 | locus YER110C, hits give low values 0.938 | locus YER111C, strain swi4, hits give low values 1 | locus YER155C, strain BEM2 (second series), hits give low values 0.886 | locus YER155C, strain BEM2, hits give low values 0.961 | locus YFR010W, strain ubp6, hits give low values 0.991 | locus YGL078C, strain dbp3, hits give low values 0.975 | locus YGL167C, strain pmr1, hits give low values 0.965 | locus YGL173C, strain kem1, hits give low values 0.983 | locus YGL227W, strain vid30, hits give low values 0.989 | locus YGL240W, strain doc1, hits give low values 0.944 | locus YGL248W, strain PDE1, hits give low values 0.961 | locus YGL253W, strain hxk2, hits give low values 0.971 | locus YGR078C, strain PAC10, hits give low values 0.932 | locus YGR135W, strain pre9, hits give low values 0.918 | locus YGR229C, strain SMI1, hits give low values 0.813 | locus YHR013C, strain ard1, hits give low values 0.976 | locus YHR027C, strain rpn1, hits give low values 0.989 | locus YHR030C, strain SLT2, hits give low values 0.948 | locus YHR094C, strain hxt1, hits give low values 0.956 | locus YHR129C, strain ARP1, hits give low values 0.949 | locus YHR142W, strain chs7, hits give low values 0.917 | locus YIL066C, strain RNR3, hits give low values 0.874 | locus YIL073C, strain SPO22, hits give low values 0.818 | locus YIL125W, strain kgd1, hits give low values 0.955 | locus YIR030C, strain dcg1, hits give low values 0.937 | locus YJL092W, strain hpr5, hits give low values 0.977 | locus YJL095W, strain BCK1 (second series), hits give low values 0.975 | locus YJL095W, strain BCK1, hits give low values 0.847 | locus YJL115W, strain asf1, hits give low values 0.998 | locus YJL129C, strain trk1, hits give low values 0.891 | locus YJL134W, strain LCB3, hits give low values 0.965 | locus YJL154C, strain vps35, hits give low values 0.99 | locus YJL164C, strain tpk1, hits give low values 0.937 | locus YJL166W, strain qcr8, hits give low values 0.975 | locus YJL168C, strain set2, hits give low values 0.946 | locus YJL187C, strain SWE1 (second series), hits give low values 0.934 | locus YJL187C, strain SWE1, hits give low values 0.976
